This passage reports Potency results from PubChem BioAssay (Tox21).

The structures appear in SMILES notation. Records with an inconclusive call do not appear. The source holds several records for some structures; these can differ, active in one and inactive in another. Calls of active or inactive are those of the source. Unless noted, the call rests on the fitted dose curve.

A short description of test [1]: Nuclear factor erythroid 2-related factor 2/antioxidant responsive element (Nrf2/ARE) small molecule agonists: qHTS cell viability counter screen in human keratinocytes (AID 1919968; active means well fitted curve in the direction sought with a large enough effect in the repeat runs; an effect the other way counts as inactive or inconclusive; further: nearly all actives have a fitted effect of over 55% in size). A digest of the protocol:
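Fluorescence read-out from CellTiter-Fluor after 1 h at 37 C. Wells held HaCaT-derived ARE-luciferase reporter cells (1,500/well) treated 23 h with DMSO-dissolved compounds. Run in the same wells as the luciferase agonist read.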
For orientation: In qHTS, concentration-response curves come from the screen itself.

A short description of test [2]: Nuclear factor erythroid 2-related factor 2/antioxidant responsive element (Nrf2/ARE) small molecule agonists: luciferase reporter gene qHTS assay in human keratinocytes (AID 1919969). Further: nearly all actives have a fitted effect of over 35% in size. Further: potency means the concentration at half of the fitted maximal effect.
The target of test [3] is Gonadotropin-releasing hormone receptor (Homo sapiens) (UniProt P30968). The test is described as follows: Human gonadotropin-releasing hormone receptor (GnRHR) small molecule agonists, calcium flux assay in GnRHR-HEK293 cells (AID 1920063). Further: nearly all actives have a fitted effect of over 35% in size. A digest of the protocol: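 Calcium-dye fluorescence, Ex/Em=480/540, recorded every 1 sec over 3 min after compound addition to GnRHR-HEK293 cells. Cells had been seeded 18 hours earlier and dye-loaded for 1 hour at 37 C. Fifteen concentrations, triplicates.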
Chain of Gonadotropin-releasing hormone receptor (Homo sapiens) (P30968 whole entry, looked up): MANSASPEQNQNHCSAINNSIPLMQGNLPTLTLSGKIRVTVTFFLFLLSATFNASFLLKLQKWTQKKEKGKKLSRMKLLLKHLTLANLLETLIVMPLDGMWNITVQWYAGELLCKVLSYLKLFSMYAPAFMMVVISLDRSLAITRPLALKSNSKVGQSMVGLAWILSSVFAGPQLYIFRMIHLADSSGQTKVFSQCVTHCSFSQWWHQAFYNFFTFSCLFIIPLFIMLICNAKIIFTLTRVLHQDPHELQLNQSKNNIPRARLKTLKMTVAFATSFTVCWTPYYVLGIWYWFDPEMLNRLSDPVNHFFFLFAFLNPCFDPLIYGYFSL
A general note: Calcium flux is commonly read through the fluorescence of an indicator in the cells.

The target of test [4] is KiSS-1 receptor (Homo sapiens) (UniProt Q969F8). The test is described as follows: Human kisspeptin (KISS1R) small molecule agonists, calcium flux assay in KISS1R-HEK293 cells (AID 1920064; active means well fitted curve in the direction sought with a large enough effect in the repeat runs; an effect the other way counts as inactive or inconclusive). A digest of the protocol: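 Calcium flux read-out: kinetic fluorescence at Ex/Em=480/540, 1 s intervals over 3 min, after pin-tool compound addition to dye-loaded KISS1R-HEK293 cells. Fifteen concentrations, triplicates.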
Chain of KiSS-1 receptor (Homo sapiens) (Q969F8 whole entry, looked up): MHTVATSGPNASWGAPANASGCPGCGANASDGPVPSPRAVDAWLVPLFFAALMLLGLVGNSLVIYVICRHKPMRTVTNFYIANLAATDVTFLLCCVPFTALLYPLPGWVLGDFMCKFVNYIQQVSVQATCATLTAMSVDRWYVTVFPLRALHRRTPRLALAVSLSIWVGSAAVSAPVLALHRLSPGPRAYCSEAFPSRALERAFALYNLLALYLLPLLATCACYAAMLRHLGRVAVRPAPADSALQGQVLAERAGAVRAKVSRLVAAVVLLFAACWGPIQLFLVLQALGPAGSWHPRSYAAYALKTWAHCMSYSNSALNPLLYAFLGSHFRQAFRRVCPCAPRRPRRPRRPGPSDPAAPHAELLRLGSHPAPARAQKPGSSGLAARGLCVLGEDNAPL

Test [5] in a line: G protein-coupled receptor (GPCR) small molecule agonists, calcium flux assay: HEK293 wild type cell line counter screen (AID 1920065). A digest of the protocol: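 Agonist mode; 18 h seeding at 37 C, 1 h dye load at 37 C; compounds pinned from DMSO, ATP as positive control; kinetic fluorescence 480/540 nm, 3 min, 1 s reads; 15 concentrations, triplicate.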
Test [6] is described as follows: p53 small molecule agonists, cell-based qHTS assay with human liver microsomes: qHTS cell viability counter screen (AID 1963579). Further: nearly all actives have a fitted effect of over 45% in size. A digest of the protocol:
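Tox21 library compounds, delivered from DMSO stocks, were tested on p53RE-bla cells together with 0.5 mg/mL human liver microsomes and 0.5 mg/mL NADPH (final) over 16 h at 37 C; CellTiter-Glo luminescence served as the cytotoxicity measure.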

Test [7] can be described thus: p53 small molecule agonists, cell-based qHTS assay with rat liver microsomes: qHTS cell viability counter screen (AID 1963580). Further: nearly all actives have a fitted effect of over 45% in size. Further: potency means the concentration at half of the fitted maximal effect. In a few lines:
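Rat liver microsome (0.5 mg/mL final) and NADPH (0.5 mg/mL final) co-incubation with compounds for 16 h at 37 C on HCT-116 p53RE-bla cells; cytotoxicity taken from intracellular ATP luminescence.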

Test [8] has as its target 5-hydroxytryptamine receptor 2A (Homo sapiens) (UniProt P28223). The test is described as follows: 5-hydroxytryptamine receptor 2A (HTR2A) small molecule antagonists, cell-based qHTS assay (AID 1963586). Further: nearly all actives have a fitted effect of over 45% in size. A digest of the protocol: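 CHO cells stably expressing human HTR2A were plated for 18 h at 37 C, then loaded with calcium dye for 1 h. Compounds were preincubated 5 min at room temperature before DOI (4 nM solution) was added. Kinetic fluorescence was read for 3 min.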

The target is the same in test [9]. Kind of test: 5-hydroxytryptamine receptor 2A (HTR2A) small molecule agonists, cell-based qHTS assay (AID 1963587). Further: nearly all actives have a fitted effect of over 30% in size. In a few lines: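 Kinetic calcium-flux fluorescence (2 min, 1 sec intervals) after compound addition in agonist mode. HTR2A-CHO cells were cultured 18 h, then dye-loaded 1 h at 37 C.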
Test [10] can be described thus: cAMP Responsive Elements (CRE) small molecule agonists, cell-based qHTS assay (AID 1963590). In a few lines: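 Beta-lactamase reporter readout: LiveBLAzer B/G FRET substrate, 2 h at room temperature, added after 3 h compound treatment of CRE-bla HEK 293T cells at 37 C/5% CO2.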
Test [11] in a line: cAMP Responsive Elements (CRE) small molecule antagonists, cell-based qHTS assay (AID 1963591; active means well fitted inhibition curve with a large enough effect in the signal ratio in the repeat runs, not every such curve was filed as active; the % refers to the signal ratio). A digest of the protocol:
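HEK293T CRE-bla; 18 h preincubation; compound pin-transfer; NKH477 0.25 uM final, 3 h, 37 C; LiveBLAzer FRET substrate 2 h RT.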

Test [12] deals with Beta-2 adrenergic receptor (Homo sapiens) (UniProt P07550). Kind of test: Adrenergic beta2 receptor (ADRB2) small molecule antagonists, cell-based qHTS assay (AID 1963592). Further: series mostly up to about 92 µM; nearly all actives have a fitted effect of over 50% in size. A digest of the protocol: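 Assay format: CHO-ADRB2 cells, 18-20hr seeding at 37C/5% CO2, then compound plus 1nM isoproterenol agonist mix for 0.5hr RT. Homogeneous time-resolved fluorescence cAMP detection after 1hr, expressed as 665/615 nm ratio.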
Chain of Beta-2 adrenergic receptor (Homo sapiens) (P07550 whole entry, looked up): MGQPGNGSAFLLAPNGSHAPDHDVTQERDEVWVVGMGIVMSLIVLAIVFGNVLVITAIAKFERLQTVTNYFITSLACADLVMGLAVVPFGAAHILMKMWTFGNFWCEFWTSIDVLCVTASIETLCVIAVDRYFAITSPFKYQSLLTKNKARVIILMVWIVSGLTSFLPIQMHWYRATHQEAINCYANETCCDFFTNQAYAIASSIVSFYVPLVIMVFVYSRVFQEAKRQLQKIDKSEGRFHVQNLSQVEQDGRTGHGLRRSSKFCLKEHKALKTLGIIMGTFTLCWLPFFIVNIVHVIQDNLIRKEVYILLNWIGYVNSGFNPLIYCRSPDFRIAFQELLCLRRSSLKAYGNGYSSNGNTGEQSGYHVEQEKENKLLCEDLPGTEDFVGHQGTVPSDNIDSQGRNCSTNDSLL

For test [13] the target is unchanged. The test is described as follows: Adrenergic beta2 receptor (ADRB2) small molecule agonists, cell-based qHTS assay (AID 1963593).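 Further: CHO cells stably overexpressing human ADRB2.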 A digest of the protocol:
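CHO cells stably over-expressing ADRB2 were plated overnight at 37C, then dosed with compounds plus a stimulation mix containing 100uM IBMX and 25uM Ro-20-1724 for 0.5hr at room temperature. cAMP was measured by HTRF competition, 1hr.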

Test [14] has as its target D(2) dopamine receptor (Homo sapiens) (UniProt P14416). The test is described as follows: Dopamine D2 receptor (DRD2) small molecule agonists, cell-based qHTS assay (AID 1963594). Further: nearly all actives have a fitted effect of over 35% in size. In a few lines: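 cAMP accumulation in DRD2-HEK293 cells measured by HTRF after 1 h detection; compounds added 10 min before NKH477 (200nM […]) forskolin-analogue stimulation, 30 min at room temperature, with Ro20-1724 present at 0.1 mM final.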

Test [15] has the same target. Kind of test: Dopamine D2 receptor (DRD2) small molecule antagonists, cell-based qHTS assay (AID 1963595; active means well fitted inhibition curve with a large enough effect in the signal ratio in the repeat runs, with a control signal flat; the % refers to the signal ratio). In a few lines:
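HEK293 cells stably expressing DRD2 were preincubated with 0.1 mM Ro20-1724, then with compound for 10 min at room temperature. Cells were stimulated with 200 nM NKH477 plus 12 nM quinpirole for 30 min, and cAMP was read by HTRF.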

Test [16] can be described thus: p53 small molecule agonists, cell-based qHTS assay: qHTS cell viability counter screen (AID 1963581). Further: nearly all actives have a fitted effect of over 45% in size. In a few lines: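 Cytotoxicity read-out: ATP-based luminescence (CellTiter-Glo, 30 min RT) measured in the same wells as the p53 reporter assay, HCT-116 p53RE-bla cells, 16 h compound exposure at 37 C.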
Test [17] concerns the target Muscarinic acetylcholine receptor M1 (Homo sapiens) (UniProt P11229). Kind of test: Cholinergic receptor muscarinic 1 (CHRM1) small molecule antagonists, cell-based qHTS assay (AID 1963588). Further: nearly all actives have a fitted effect of over 40% in size. In a few lines:
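Compounds were tested at 15 concentrations in three independent runs. Dye-loaded CHRM1-CHO cells were exposed 5 min at room temperature before stimulation by acetylcholine added at 50nM. Intracellular calcium was read kinetically on FDSS for 3 min.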

For test [18] the target is unchanged. The test is described as follows: Cholinergic receptor muscarinic 1 (CHRM1) small molecule agonists, cell-based qHTS assay (AID 1963589). Further: nearly all actives have a fitted effect of over 35% in size. In a few lines:
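Calcium flux read-out: kinetic fluorescence at 1 sec intervals after pin-tool compound addition to dye-loaded CHRM1-CHO cells (human M1). Agonist mode; 15 concentrations tested in triplicate independent runs.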

Chain of D(2) dopamine receptor (Homo sapiens) (P14416 whole entry, looked up): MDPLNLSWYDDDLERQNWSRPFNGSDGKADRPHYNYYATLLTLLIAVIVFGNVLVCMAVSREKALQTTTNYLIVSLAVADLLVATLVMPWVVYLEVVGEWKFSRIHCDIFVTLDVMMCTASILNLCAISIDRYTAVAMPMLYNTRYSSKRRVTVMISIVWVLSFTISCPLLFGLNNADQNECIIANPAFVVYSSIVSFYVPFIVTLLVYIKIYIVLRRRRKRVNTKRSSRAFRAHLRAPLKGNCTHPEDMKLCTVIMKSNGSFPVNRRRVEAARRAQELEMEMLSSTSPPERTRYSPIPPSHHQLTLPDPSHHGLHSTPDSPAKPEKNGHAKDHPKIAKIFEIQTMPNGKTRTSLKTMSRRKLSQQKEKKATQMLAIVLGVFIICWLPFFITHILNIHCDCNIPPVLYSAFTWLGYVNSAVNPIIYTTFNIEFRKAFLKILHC
Chain of 5-hydroxytryptamine receptor 2A (Homo sapiens) (P28223 whole entry, looked up): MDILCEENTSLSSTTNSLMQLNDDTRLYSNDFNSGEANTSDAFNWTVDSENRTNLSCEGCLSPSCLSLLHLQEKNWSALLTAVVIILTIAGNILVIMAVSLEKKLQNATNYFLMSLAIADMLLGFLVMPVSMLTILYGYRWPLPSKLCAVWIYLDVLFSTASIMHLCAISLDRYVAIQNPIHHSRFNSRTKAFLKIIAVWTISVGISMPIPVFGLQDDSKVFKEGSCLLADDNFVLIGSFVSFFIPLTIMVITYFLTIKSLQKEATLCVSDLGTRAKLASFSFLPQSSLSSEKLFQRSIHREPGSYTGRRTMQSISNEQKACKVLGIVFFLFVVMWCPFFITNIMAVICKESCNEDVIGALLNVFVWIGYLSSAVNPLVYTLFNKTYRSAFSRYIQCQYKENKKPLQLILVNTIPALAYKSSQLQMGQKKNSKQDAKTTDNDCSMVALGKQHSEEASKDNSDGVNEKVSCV
Chain of Muscarinic acetylcholine receptor M1 (Homo sapiens) (P11229 whole entry, looked up): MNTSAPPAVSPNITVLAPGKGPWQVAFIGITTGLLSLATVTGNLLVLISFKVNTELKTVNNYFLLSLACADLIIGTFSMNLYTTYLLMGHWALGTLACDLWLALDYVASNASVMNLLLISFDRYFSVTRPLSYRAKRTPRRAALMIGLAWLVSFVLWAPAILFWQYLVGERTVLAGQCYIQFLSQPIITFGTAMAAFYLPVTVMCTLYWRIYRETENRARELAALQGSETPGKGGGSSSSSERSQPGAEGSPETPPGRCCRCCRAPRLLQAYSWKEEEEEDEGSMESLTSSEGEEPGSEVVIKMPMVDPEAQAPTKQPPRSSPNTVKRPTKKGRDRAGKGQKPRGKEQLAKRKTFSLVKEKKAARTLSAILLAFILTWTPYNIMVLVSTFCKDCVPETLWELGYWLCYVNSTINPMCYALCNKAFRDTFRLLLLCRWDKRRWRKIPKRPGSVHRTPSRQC

On to `CC(=O)C=C(C)C`, for which the Potency entry in [1], in test [2], in test [3], in [4], in [5] and in test [6] was “inactive” in each case. In addition, the Potency result in test [7], in test [8], in test [9], in test [10], in test [11] and in test [12] was “inactive” each time. Further, the Potency entry in test [13], in [14] and in test [15] was “inactive” throughout.

`CCC1(c2ccc(N)cc2)CCC(=O)NC1=O` (stereo unspecified): the Potency result in test [1], in [2], in [3], in test [4], in [5] and in test [6] was “inactive” each time. Besides, the Potency entry in test [7], in test [16], in test [10], in test [11], in test [13] and in [14] was “inactive” in each case. In addition, in test [15], the Potency entry was “inactive”.

Turning to `C[C@]12CC[C@H](O)CC1=CC[C@@H]1[C@@H]2CC[C@]2(C)C(=O)CC[C@@H]12`, the Potency entry in test [1], in test [2], in [3], in test [4], in test [5] and in test [6] was “inactive” throughout. Moreover, the Potency result in test [7], in test [16], in test [14] and in test [15] was “inactive” in each case.

On to `CC1(C)Cc2cccc(O)c2O1`, for which the Potency result in [1], in [2], in test [3], in [4], in test [5] and in test [6] was “inactive” throughout. Besides, the Potency result in test [7], in test [8], in test [9], in test [17], in [18] and in test [10] was “inactive” each time. Moreover, the Potency result in [11], in test [12], in test [14] and in [15] was “inactive” each time.

Take `CCNc1nc(NC(C)C)nc(SC)n1`: the Potency result in test [1], in [2], in test [3], in test [4], in test [5] and in [6] was “inactive” in each case. In addition, the Potency entry in test [7], in test [16], in [8], in test [9], in test [17] and in test [18] was “inactive” throughout. The Potency entry in [11], in test [12], in [14] and in test [15] was “inactive” throughout.

On to `Cc1cc(C)cc(C)c1`, for which the Potency entry in test [1], in test [2], in test [3], in test [4], in [5] and in test [6] was “inactive” each time. Moreover, the Potency result in [7], in test [16], in test [8], in test [9], in test [17] and in test [18] was “inactive” throughout. Also, the Potency entry in [10], in [11], in test [12], in test [14] and in test [15] was “inactive” in each case.

For the compound `O=[N+]([O-])c1ccc(Cl)c(Cl)c1`, the Potency result in test [1], in test [2], in test [3], in [4], in test [5] and in test [6] was “inactive” each time. Moreover, the Potency entry in [7], in test [16], in test [8], in test [9], in test [17] and in test [18] was “inactive” in each case. For the same compound, the Potency result in test [10], in test [11], in [12], in test [14] and in test [15] was “inactive” throughout.

With `NC(=S)Nc1ccccc1`, the Potency result in [1], in test [3], in test [4], in test [5], in test [6] and in test [16] was “inactive” in each case. The Potency result in test [8], in test [9], in test [17], in [18], in [10] and in [11] was “inactive” in each case. Besides, the Potency result in test [12], in [14] and in test [15] was “inactive” throughout. Moreover, the Potency was 55.4 µM (active) and inactive in test [2]; 29.4 µM (active) and inactive in test [7].
